The nature of assay [1]: Nuclear factor erythroid 2-related factor 2/antioxidant responsive element (Nrf2/ARE) small molecule agonists: qHTS cell viability counter screen in human keratinocytes (AID 1919968; active = well fitted curve in the direction sought with a large enough effect in the repeat runs; an effect the other way counts as inactive or inconclusive; also: nearly all actives have a fitted effect of over 55% in size; also: potency is read from the fitted curve at half-maximal effect). Summed up: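 Seed 1,500 KeratinoSens cells per well, then incubate 5 h at 37 C/5% CO2. Add compounds in DMSO and incubate 23 h. Add CellTiter-Fluor, wait 1 h and read fluorescence.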
Assay [2] can be described thus: Nuclear factor erythroid 2-related factor 2/antioxidant responsive element (Nrf2/ARE) small molecule agonists: luciferase reporter gene qHTS assay in human keratinocytes (AID 1919969; also: nearly all actives have a fitted effect of over 35% in size). (In general: A reporter such as luciferase makes a cellular process visible.)
Assay [3] has as its target Gonadotropin-releasing hormone receptor (Homo sapiens) (UniProt P30968). The assay is described as follows: Human gonadotropin-releasing hormone receptor (GnRHR) small molecule agonists, calcium flux assay in GnRHR-HEK293 cells (AID 1920063). Also: nearly all actives have a fitted effect of over 35% in size. Summed up: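 Cells: HEK293 stably expressing human GnRHR. Steps: overnight (18 h) culture, 1 h calcium dye loading at 37 C, compound addition, kinetic fluorescence read at 480/540 nm. Each compound tested at 15 concentrations in triplicate.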
(Calcium assays in cells follow changes in intracellular calcium, usually with a dye or a luminescent sensor.)

The target in assay [4] is KiSS-1 receptor (Homo sapiens) (UniProt Q969F8). The assay is described as follows: Human kisspeptin (KISS1R) small molecule agonists, calcium flux assay in KISS1R-HEK293 cells (AID 1920064; active = well fitted curve in the direction sought with a large enough effect in the repeat runs; an effect the other way counts as inactive or inconclusive). In a few lines:
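Cells plated and incubated 18 h; dye added, 1 h at 37 C; compounds in DMSO pinned in; signal read at 480/540 nm every second for 3 min. Each compound tested at 15 concentrations in triplicate.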

The nature of assay [5]: G protein-coupled receptor (GPCR) small molecule agonists, calcium flux assay: HEK293 wild type cell line counter screen (AID 1920065). In a few lines:
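Counter-screen of the Tox21 10K library for non-specific calcium release: dye-loaded cells received compounds in DMSO and were monitored by kinetic fluorescence (480/540 nm, 3 min). Fifteen concentrations, run in triplicate.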

Assay [6] in a line: p53 small molecule agonists, cell-based qHTS assay with human liver microsomes (AID 1963577). Summed up: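 In this qHTS, p53 response-element beta-lactamase cells receive test compound together with a microsome/NADPH activating system (0.5 mg/mL final each) and are incubated 16 h at 37 C before LiveBLAzer fluorescence detection.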
(In general: In qHTS, concentration-response curves come from the screen itself.)

Assay [7] can be described thus: p53 small molecule agonists, cell-based qHTS assay with rat liver microsomes (AID 1963578). Summed up: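 Agonist mode in p53RE-bla reporter cells, with compounds co-incubated 16 h at 37 C alongside 0.5 mg/mL rat liver microsomes and 0.5 mg/mL NADPH (final), followed by a 2 h LiveBLAzer detection step.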
Assay [8] in a line: p53 small molecule agonists, cell-based qHTS assay with human liver microsomes: qHTS cell viability counter screen (AID 1963579). Also: nearly all actives have a fitted effect of over 45% in size. Also: potency is read from the fitted curve at half-maximal effect. Summed up: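 Metabolically activated exposure: compounds, human liver microsomes and NADPH (0.5 mg/mL final apiece) were added to p53RE-bla cells seeded 5 h earlier, left 16 h at 37 C, and then assessed for viability by CellTiter-Glo luminescence.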

A short description of assay [9]: p53 small molecule agonists, cell-based qHTS assay with rat liver microsomes: qHTS cell viability counter screen (AID 1963580). Also: nearly all actives have a fitted effect of over 45% in size. In a few lines:
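In HCT-116 cells carrying a p53 response element-bla reporter, compounds were metabolically activated in situ by rat liver microsomes with NADPH over 16 h. Cell ATP content then served as the cytotoxicity measure.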

Assay [10] is described as follows: p53 small molecule agonists, cell-based qHTS assay: qHTS cell viability counter screen (AID 1963581). Also: nearly all actives have a fitted effect of over 45% in size. Summed up:
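Cells: HCT-116 with p53 response element-driven beta-lactamase. Treatment: 16 h, 37 C, compounds in DMSO. Read: CellTiter-Glo luminescence after 30 min RT.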

Assay [11] has as its target 5-hydroxytryptamine receptor 2A (Homo sapiens) (UniProt P28223). Kind of assay: 5-hydroxytryptamine receptor 2A (HTR2A) small molecule agonists, cell-based qHTS assay (AID 1963587). Also: nearly all actives have a fitted effect of over 30% in size. Summed up:
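HTR2A-CHO cells, plated 18 h at 37 C/5% CO2, dye-loaded 1 h at 37 C; compounds in DMSO added by pin tool (agonist mode). Intracellular calcium flux read as kinetic fluorescence on FDSS over 2 min at 1 s intervals.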

In assay [12] the target is Muscarinic acetylcholine receptor M1 (Homo sapiens) (UniProt P11229). Kind of assay: Cholinergic receptor muscarinic 1 (CHRM1) small molecule antagonists, cell-based qHTS assay (AID 1963588). Also: nearly all actives have a fitted effect of over 40% in size. Summed up:
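CHRM1-CHO calcium-flux assay, antagonist mode. Cells were seeded 18 h, dye-loaded 1 h at 37 C and given compound for 5 min at RT, then acetylcholine was added at 50nM. FDSS fluorescence was read 3 min; 15 concentrations, three runs.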

The target is the same in assay [13]. Kind of assay: Cholinergic receptor muscarinic 1 (CHRM1) small molecule agonists, cell-based qHTS assay (AID 1963589). Also: nearly all actives have a fitted effect of over 35% in size. Summed up: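 Agonist-mode qHTS in CHO cells stably carrying human muscarinic M1. Intracellular calcium is tracked by fluorescence every second after compound transfer; each compound runs at 15 concentrations in three independent runs.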
The nature of assay [14]: cAMP Responsive Elements (CRE) small molecule agonists, cell-based qHTS assay (AID 1963590). Summed up: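 Agonist mode qHTS in CRE-bla HEK 293T cells: compounds dosed from DMSO for 3 h at 37 C/5% CO2, followed by LiveBLAzer B/G FRET substrate for 2 h at room temperature.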
Assay [15] is described as follows: cAMP Responsive Elements (CRE) small molecule antagonists, cell-based qHTS assay (AID 1963591; active = well fitted inhibition curve with a large enough effect in the signal ratio in the repeat runs, not every such curve was filed as active; the % refers to the signal ratio). Summed up: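 Antagonist mode: test compounds are co-incubated with the adenylyl cyclase activator NKH477 (0.25 uM final) on CRE-bla HEK293T cells for 3 h at 37 °C, followed by LiveBLAzer substrate loading.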
Assay [16] has as its target Beta-2 adrenergic receptor (Homo sapiens) (UniProt P07550). The assay is described as follows: Adrenergic beta2 receptor (ADRB2) small molecule antagonists, cell-based qHTS assay (AID 1963592). Also: series mostly up to about 92 µM; nearly all actives have a fitted effect of over 50% in size. Summed up:
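Cells (CHO, stable ADRB2 overexpression) incubated 18-20hr at 37C; compounds added from DMSO; agonist mix (1nM isoproterenol, 100uM IBMX, 25uM Ro-20-1724) added; 0.5hr RT; d2-cAMP and anti-cAMP-cryptate added; 1hr RT; 665/615 nm read.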

Assay [17] has the same target. The assay is described as follows: Adrenergic beta2 receptor (ADRB2) small molecule agonists, cell-based qHTS assay (AID 1963593).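 Also: CHO cells stably overexpressing human ADRB2.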 In a few lines: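 CHO cells stably over-expressing ADRB2 were plated overnight at 37C, then dosed with compounds plus a stimulation mix containing 100uM IBMX and 25uM Ro-20-1724 for 0.5hr at room temperature. cAMP was measured by HTRF competition, 1hr.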

The target of assay [18] is D(2) dopamine receptor (Homo sapiens) (UniProt P14416). Kind of assay: Dopamine D2 receptor (DRD2) small molecule agonists, cell-based qHTS assay (AID 1963594). Also: nearly all actives have a fitted effect of over 35% in size. In a few lines: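 HEK293 cells stably expressing DRD2 were cultured 24 h at 37 C, then given Ro20-1724 (0.1 mM final) and compounds for 10 min at room temperature. NKH477 (200nM) was then added for 30 min. cAMP was read by HTRF.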

Assay [19] has the same target. Kind of assay: Dopamine D2 receptor (DRD2) small molecule antagonists, cell-based qHTS assay (AID 1963595; active = well fitted inhibition curve with a large enough effect in the signal ratio in the repeat runs, with a control signal flat; the % refers to the signal ratio). In a few lines: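 Cells were plated and grown for 24 h at 37 °C. Ro20-1724 (0.1 mM final) went in first, then compound for 10 min. NKH477 (200 nM) with quinpirole (12 nM) followed for 30 min at RT, then HTRF detection reagents for 1 h.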
Assay [20] can be described thus: p53 small molecule agonists, cell-based qHTS assay (AID 1963582; active = well fitted activation curve with a large enough effect in the signal ratio in the repeat runs, not every such curve was filed as active; the % refers to the signal ratio). In a few lines:
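Quantitative HTS in p53RE-bla cells: after a 5 h settling period, compounds delivered in DMSO were left on cells for 16 h at 37 C, and reporter induction was measured as fluorescence following 2 h substrate loading.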

Several values for one entry are separate records, joined by “and”; a condition that tells them apart may be missing. Identical values can stand only once. Results filed as inconclusive are left out. Some compounds were tested as several samples or in several runs, with calls that do not always agree. Activity calls are given as the source filed them. Unless noted, calls follow the shape of the full dose curve.

5-hydroxytryptamine receptor 2A (Homo sapiens), sequence (P28223 whole entry, looked up): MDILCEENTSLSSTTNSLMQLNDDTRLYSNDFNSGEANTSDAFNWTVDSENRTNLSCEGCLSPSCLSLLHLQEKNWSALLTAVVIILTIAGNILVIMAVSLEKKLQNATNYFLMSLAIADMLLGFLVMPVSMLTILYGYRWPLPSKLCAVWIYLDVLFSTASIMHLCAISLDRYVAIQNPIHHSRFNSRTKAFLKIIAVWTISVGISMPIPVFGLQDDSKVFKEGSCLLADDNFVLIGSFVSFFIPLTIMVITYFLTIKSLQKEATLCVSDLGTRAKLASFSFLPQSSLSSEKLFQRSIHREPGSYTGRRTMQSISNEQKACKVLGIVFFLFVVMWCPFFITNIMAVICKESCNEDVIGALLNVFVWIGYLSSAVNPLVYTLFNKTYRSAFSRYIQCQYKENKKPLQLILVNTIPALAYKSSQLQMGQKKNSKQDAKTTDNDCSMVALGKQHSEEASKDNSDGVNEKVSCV
D(2) dopamine receptor (Homo sapiens), sequence (P14416 whole entry, looked up): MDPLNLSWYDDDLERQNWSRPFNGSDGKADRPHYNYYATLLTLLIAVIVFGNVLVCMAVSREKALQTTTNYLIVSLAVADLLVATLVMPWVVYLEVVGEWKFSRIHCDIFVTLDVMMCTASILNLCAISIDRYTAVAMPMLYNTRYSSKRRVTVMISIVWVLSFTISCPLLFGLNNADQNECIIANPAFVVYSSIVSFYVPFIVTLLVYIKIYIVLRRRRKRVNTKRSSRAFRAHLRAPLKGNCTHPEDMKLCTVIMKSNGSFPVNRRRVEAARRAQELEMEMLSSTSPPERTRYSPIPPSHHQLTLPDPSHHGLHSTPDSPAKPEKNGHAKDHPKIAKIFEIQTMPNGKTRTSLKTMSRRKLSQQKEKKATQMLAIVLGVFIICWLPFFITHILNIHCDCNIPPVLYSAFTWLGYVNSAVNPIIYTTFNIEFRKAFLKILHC
Muscarinic acetylcholine receptor M1 (Homo sapiens), sequence (P11229 whole entry, looked up): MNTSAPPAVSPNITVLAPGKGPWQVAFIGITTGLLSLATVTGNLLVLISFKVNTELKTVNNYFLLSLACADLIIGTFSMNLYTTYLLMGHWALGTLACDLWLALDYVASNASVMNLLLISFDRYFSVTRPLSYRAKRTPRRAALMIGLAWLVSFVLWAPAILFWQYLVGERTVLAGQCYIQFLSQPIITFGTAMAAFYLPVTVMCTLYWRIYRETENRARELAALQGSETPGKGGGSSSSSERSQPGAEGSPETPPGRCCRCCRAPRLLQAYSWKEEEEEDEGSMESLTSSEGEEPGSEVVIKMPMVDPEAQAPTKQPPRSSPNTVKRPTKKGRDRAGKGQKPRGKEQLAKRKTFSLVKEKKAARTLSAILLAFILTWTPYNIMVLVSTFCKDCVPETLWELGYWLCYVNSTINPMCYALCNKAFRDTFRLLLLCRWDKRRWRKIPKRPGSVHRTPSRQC
KiSS-1 receptor (Homo sapiens), sequence (Q969F8 whole entry, looked up): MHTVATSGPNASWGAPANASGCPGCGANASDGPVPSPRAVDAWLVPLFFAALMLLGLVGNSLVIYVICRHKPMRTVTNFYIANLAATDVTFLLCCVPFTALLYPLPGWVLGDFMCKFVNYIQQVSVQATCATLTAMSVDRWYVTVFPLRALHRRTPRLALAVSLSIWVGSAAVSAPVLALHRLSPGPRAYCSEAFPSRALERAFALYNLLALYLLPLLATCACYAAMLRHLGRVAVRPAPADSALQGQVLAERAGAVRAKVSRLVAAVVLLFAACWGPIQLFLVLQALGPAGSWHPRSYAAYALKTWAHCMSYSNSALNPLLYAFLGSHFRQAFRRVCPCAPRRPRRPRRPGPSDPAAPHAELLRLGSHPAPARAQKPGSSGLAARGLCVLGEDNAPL
Beta-2 adrenergic receptor (Homo sapiens), sequence (P07550 whole entry, looked up): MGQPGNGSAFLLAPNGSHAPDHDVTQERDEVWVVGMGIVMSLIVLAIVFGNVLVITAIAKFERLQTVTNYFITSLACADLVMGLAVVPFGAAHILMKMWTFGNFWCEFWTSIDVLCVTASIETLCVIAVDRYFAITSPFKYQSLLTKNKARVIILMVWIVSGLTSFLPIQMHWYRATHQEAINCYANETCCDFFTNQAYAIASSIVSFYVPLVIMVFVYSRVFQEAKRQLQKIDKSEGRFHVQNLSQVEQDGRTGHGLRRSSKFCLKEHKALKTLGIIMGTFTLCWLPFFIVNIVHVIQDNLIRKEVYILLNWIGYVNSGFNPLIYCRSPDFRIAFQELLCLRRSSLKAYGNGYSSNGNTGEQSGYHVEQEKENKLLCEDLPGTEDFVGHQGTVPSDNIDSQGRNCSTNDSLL
Gonadotropin-releasing hormone receptor (Homo sapiens), sequence (P30968 whole entry, looked up): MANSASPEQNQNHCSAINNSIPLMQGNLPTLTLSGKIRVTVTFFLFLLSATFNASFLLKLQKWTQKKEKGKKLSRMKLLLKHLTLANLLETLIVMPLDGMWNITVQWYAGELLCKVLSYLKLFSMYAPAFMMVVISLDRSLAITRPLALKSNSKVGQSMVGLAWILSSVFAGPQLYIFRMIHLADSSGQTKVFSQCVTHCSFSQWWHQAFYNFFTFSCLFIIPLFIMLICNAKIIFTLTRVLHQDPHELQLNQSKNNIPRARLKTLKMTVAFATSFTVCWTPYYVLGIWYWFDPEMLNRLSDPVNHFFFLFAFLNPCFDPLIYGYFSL

As to `C=CC(C)(O)CC/C=C(\C)CC` (stereo unspecified), the Potency result in assay [1], in assay [2], in assay [3], in assay [4], in [5] and in assay [6] was “inactive” in each case. The Potency result in assay [7], in assay [8], in assay [9], in [10], in [11] and in [12] was “inactive” throughout. Moreover, the Potency result in assay [13], in assay [14], in [15], in [16], in [17] and in assay [18] was “inactive” each time. For the same compound, in assay [19], the Potency result was “inactive”.
Turning to `O=C(O)c1cc(N=Nc2ccc(S(=O)(=O)Nc3ccccn3)cc2)ccc1O`, the Potency entry in assay [1], in assay [2], in assay [3], in [4], in [5] and in assay [6] was “inactive” each time. The Potency result in assay [7], in [8], in assay [9], in assay [10], in assay [20] and in assay [14] was “inactive” throughout. The Potency result in assay [16], in assay [17] and in assay [18] was “inactive” throughout.
For `CC(C)NC(=O)c1ccccc1N`, the Potency result in [1], in assay [2], in [3], in assay [4], in [5] and in [6] was “inactive” in each case. The Potency entry in assay [7], in [8], in assay [9], in [10], in assay [20] and in assay [12] was “inactive” each time. For the same compound, the Potency result in [13], in [14], in assay [16] and in assay [19] was “inactive” each time.
As for `CC(C)(C)CC(C)(C)c1ccc(OCCOCC[N+](C)(C)Cc2ccccc2)cc1`, the Potency was 24.3 µM (active) and 10.6 µM (active) in assay [1]; 20.4 µM (active) and inactive in [8]. For the same compound, the Potency entry in assay [2], in [3], in assay [4], in [5], in [6] and in [7] was “inactive” in each case. Besides, the Potency result in assay [9], in assay [10], in assay [20], in [15] and in assay [18] was “inactive” throughout.
As for `Cc1ccc(Nc2ccc(O)c3c2C(=O)c2ccccc2C3=O)cc1`, the Potency entry in [1], in assay [2], in assay [3], in assay [4], in assay [5] and in [6] was “inactive” throughout. Moreover, the Potency result in assay [7], in assay [8], in assay [9], in assay [10], in assay [20] and in [11] was “inactive” throughout. Moreover, the Potency result in assay [12], in assay [13], in [14], in assay [15], in [17] and in assay [18] was “inactive” in each case. Further, the Potency entry in assay [19] was “inactive”.
As for `CC(C)C(=O)OC(=O)C(C)C`, the Potency entry in assay [1], in [2], in assay [3], in assay [4], in [5] and in assay [6] was “inactive” in each case. Moreover, the Potency result in assay [7], in assay [8], in assay [9], in assay [10], in assay [20] and in assay [11] was “inactive” each time. The Potency result in assay [12], in [13], in [14], in assay [15], in assay [17] and in [18] was “inactive” in each case. The Potency entry in assay [19] is “inactive”.
For the compound `CCCC=O`, the Potency entry in assay [1], in assay [2], in assay [3], in [4], in [5] and in assay [6] was “inactive” throughout. Also, the Potency entry in assay [7], in assay [8], in assay [9], in [10], in assay [11] and in [12] was “inactive” each time. The Potency result in [13], in assay [14], in assay [15], in assay [16] and in [18] was “inactive” each time.
For `CS(=O)(=O)O`, the Potency entry in assay [1], in assay [2], in assay [3], in assay [4], in assay [5] and in assay [6] was “inactive” throughout. For the same compound, the Potency entry in [7], in assay [8], in assay [9], in [10], in [11] and in assay [12] was “inactive” each time. Besides, the Potency result in assay [13], in [14], in assay [15], in assay [16], in assay [17] and in [18] was “inactive” in each case.

Values taken from PubChem BioAssay (Tox21).
